Consider 100 molecules from PubChem BioAssay AID430 (Sanford-Burnham Center for Chemical Genomics, 2006).

Screen size: about 63,000 compounds; about 1,100 (1.7%) were called active. The entries come from a sample that favours actives as a whole. Potency and affinity values are given separately. A number with no mark means an inactive call. Cut-off read from the data, not from the text of the source: active = cytotoxicity above about 50%; inactive = the rest.

This assay can be described thus: cytotoxicity in HPDE-C7 cells, cell-based, fluorescence, HTS (AID 430).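 Note: cells exposed to compound for 48 hours before viability readout; 0% = vehicle and 100% = reference cytotoxic drug.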 Particulars: HPDE-C7 pancreatic duct cells viability, at 10 µM, active compounds read high.
As for `COc1ccc(CCN2C(=NC(=O)CCC(=O)O)SC3CS(=O)(=O)CC32)cc1OC` (stereo not given), the cytotoxicity is -11%. Regarding `COc1ccc(C2CC(=O)c3c([nH]c(C(=O)OC(C)C)c3C)C2)cc1OC` (stereo not given), the cytotoxicity is -7.1%.

Consider `COC(=O)c1ccccc1NS(=O)(=O)c1ccc2c3c(cccc13)C(=O)N2`, for which the cytotoxicity is 24.2%.

With `CCCn1nnc(NC(=O)COc2ccc(Cl)cc2)n1`, the cytotoxicity was -10.6%. Turning to `CCN1CCCC1CNC(=O)C1CCCN(S(=O)(=O)c2cccc3nsnc23)C1` (stereo not given), the cytotoxicity was 61.7% (active).

Consider `CCOC(=O)CCNC(=O)CNC(=O)OCc1ccccc1`, for which the cytotoxicity is -3.8%. The value for `O=C(O)C1C2C=CC3(CN(Cc4ccncc4)C(=O)C13)O2` (stereo not given) was -13.4%; that for `Cc1cccc(OCCn2c(=O)n(C)c3ccccc32)c1` was -3.7%; that for `O=C1CC(O)(C(F)(F)F)Oc2c1ccc1ccccc21` (stereo not given) was 82.3% (active). Consider `Oc1ccccc1-c1cc(-c2cccc(F)c2)n[nH]1`, for which the cytotoxicity is 3.1%. As to `Cc1cc2c(N=O)c(NO)ccc2[nH]1`, the cytotoxicity was 67% (active). On to `OCCN1CCN(C(=S)c2ccc(Cl)cc2)CC1`, for which the cytotoxicity was -26%. The value for `O=C1c2ccccc2C(=O)N1CC#CCN1CCN(C2CCCCC2)CC1` was 2.6%; that for `Cc1csc(NC(=O)CSc2ncnc3c2cnn3-c2ccccc2Cl)n1` was 19.7%.

Consider `CCOc1ccc(C2=Nn3c(nnc3-c3ccc(OC)cc3)SC2)cc1`, for which the cytotoxicity was 45.9%.

`CCOc1ccc(-c2[nH]ncc2Oc2ccccc2OC)c(O)c1`: the cytotoxicity was 65.8% (active).

In the case of `Cc1ccc(NC(=O)CN2C(=O)NC(Cc3ccccc3)C2=O)cc1` (stereo not given), the cytotoxicity is -48.1%. The value for `Cn1nc(C(=O)Nc2ccc(S(=O)(=O)N3CCCCC3)cc2)ccc1=O` was -4.3%. As for `COc1cc2oc(=O)c(Br)c(C)c2c(OC)c1OC`, the cytotoxicity is -8.6%. For `CCc1nc(NCC2CCCO2)c(C#N)c2c1COC(C)(C)C2` (stereo not given), the cytotoxicity is -11.3%. The value for `CCC(=O)OCCn1c(=O)c2cc3c(=O)n(CCOC(=O)CC)c(=O)c3cc2c1=O` was 1.2%; that for `COc1ccc(C(=O)O)cc1F` was -2.5%; that for `Nc1ccccc1-c1nnc(SCc2ccccc2F)[nH]c1=O` was 3.6%. As to `CCN(CC)CCCNC(=O)C1CCN(C(=O)c2cc3sccc3n2Cc2ccc(F)cc2)CC1`, the cytotoxicity is 20.7%. On to `Cn1nnnc1Sc1nc(-c2cccnc2)nc2ccccc12`, for which the cytotoxicity is 99.3% (active). Regarding `Nc1nc(-c2ccc(Cl)cc2)nn1C(=O)c1cccnc1`, the cytotoxicity was 9.3%. The value for `O=c1[nH]c(CSc2nc3ccccc3o2)nc2c1cnn2-c1ccccc1` was 0.3%.

In the case of `Cc1ccc(-c2cc(C(F)F)nc(NCc3cccnc3)n2)cc1`, the cytotoxicity was 28.4%. In the case of `N=c1c2c(n(Cc3ccc(Cl)cc3)c3c1CCC3)CCC2`, the cytotoxicity is 34%.

Regarding `Oc1ccc(-c2nc(-c3ccc(O)c(O)c3)cs2)cc1`, the cytotoxicity was 73.5% (active). The value for `CC1CCCCN1C(=O)CSc1nnc(-c2ccco2)n1CC1CCCO1` (stereo not given) was 3.9%; that for `O=C(Nc1nnc(-c2cccs2)o1)c1cccc(Oc2ccccc2)c1` was 50.4% (active); that for `Cc1c(C(=O)O)[nH]c2c1C(=O)CC(c1ccccc1)C2` (stereo not given) was -12.1%.

Consider `O=C(CSc1nc2ccccc2c(=O)n1Cc1ccco1)NCc1ccccc1`, for which the cytotoxicity is 58.8% (active). The value for `COc1ccc(-n2nnnc2S(=O)(=O)Cc2ccc(C(=O)O)cc2)cc1` was 4.8%; that for `Cc1nnc(NC(=O)c2cccc(F)c2)s1` was -2.4%; that for `O=C(c1ccccc1)c1coc2ccc(O)c(Cl)c12` was -4.8%. To `O=C(CN1CCCCC1)Nc1ccccc1NC(=O)CN1CCCCC1` belongs -13.4%. The value for `Cc1cccc(OCCCCCNCCO)c1` was 9.6%. `COc1ccc(-c2nc(CN3CCC(C(=O)NC(C)C)CC3)c(C)o2)cc1OC`: the cytotoxicity was -10.9%.

Turning to `c1ccc2oc(SCc3nc4ccccc4s3)nc2c1`, the cytotoxicity is 8.6%.

Regarding `CC(C)CNc1nc(Oc2ccc(=O)n(C)n2)nc(N2CCOCC2)n1`, the cytotoxicity was -7.6%. The value for `CCOC(=O)c1c(C)c(C(=O)Nc2ccccc2)c(C)n1CC` was 4.4%. The value for `COc1cc(CO)cc(-c2cc(CO)cc(OC)c2OC)c1OC` was 4%; that for `CCC(O)c1cc2c(cc1NC(=O)c1ccc(C)cc1)OCCO2` (stereo not given) was -1.6%. To `Cc1ccc2[nH]c3c(c2c1)CN(C(=O)CN1CCCc2ccccc21)CC3` belongs 55.8% (active). Take `O=C(c1coc(=O)c(Br)c1)N1CCOCC1`: the cytotoxicity is -0.3%. On to `CC(=O)Nc1ccc(S(=O)(=O)N2CCCc3ccccc32)cc1`, for which the cytotoxicity is 37.8%.

Consider `O=C(CN1CCOc2ccccc21)N1CCCC1`, for which the cytotoxicity was 4.1%. Take `Cc1ccc(C(CC(=O)c2ccco2)SCCO)cc1` (stereo not given): the cytotoxicity is 99.5% (active).

Consider `COc1ccc(-c2oc3ncn4nc(Cc5ccccc5)nc4c3c2-c2ccc(OC)cc2)cc1`, for which the cytotoxicity was 62.3% (active). Regarding `Oc1ccc(-c2nc3cnccn3c2Nc2ccc3c(c2)OCCO3)cc1`, the cytotoxicity is 3.8%.

For the molecule `CC1=CC(C)(C)Nc2ccc(C)cc21`, the cytotoxicity is -10.9%. For the molecule `CCc1c(C)nc2ncnn2c1N1CCC(C(=O)N2CCN(c3ccc(F)cc3)CC2)CC1`, the cytotoxicity was -1.9%. For the molecule `O=C(CN1CCN(c2ccccc2)CC1)Nc1cccc(C(F)(F)F)c1`, the cytotoxicity was -4.7%.

Take `CCCCSc1nc2c(cnn2-c2ccc(F)cc2)c(=O)[nH]1`: the cytotoxicity was -30.5%. The value for `Cc1nc(SCC(=O)Nc2c(C)n(C)n(-c3ccccc3)c2=O)n[nH]1` was -18.3%; that for `Cc1occc1C(=O)Nc1cccc(C(=O)NCc2ccccc2)c1` was -18%; that for `Cc1ccc(C2CC(=O)NC(SCC(=O)OCc3ccccc3)=C2C#N)o1` (stereo not given) was 59.6% (active). The value for `COC(=O)c1c(NC(=O)c2ccc(Br)s2)sc2c1CCC2` was 53.5% (active). With `CCOc1ccc(N2CC(C(=O)NCCc3ccc(OC)c(OC)c3)CC2=O)cc1` (stereo not given), the cytotoxicity was 5.7%. The value for `Cn1c(C(=O)Nc2ccc3c(c2)OCO3)cc2c(=O)n(C)c3ccccc3c21` was 18%; that for `c1ccc(-c2cc(-c3nc(-c4ccccn4)no3)c3ccccc3n2)cc1` was 70.4% (active).

`COc1ccc(NS(=O)(=O)c2ccc3oc4ccccc4c3c2)cn1`: the cytotoxicity was 25.3%. In the case of `O=C(Oc1ccc(Cl)c2cccnc12)N1CCOCC1`, the cytotoxicity was 10.3%.

Take `O=C(c1ccc(F)cc1)C1CCN(CCn2c(=O)[nH]c3ccccc3c2=O)CC1`: the cytotoxicity is 5.4%.

For `O=C(Oc1cc2oc(=O)c3c(c2cc1Cl)CCCC3)c1ccco1`, the cytotoxicity is -3.8%. To `CCCCn1c(NC(C)=O)c(C#N)c2nc3ccccc3nc21` belongs -2.1%; to `N#CC1=C(SCC(=O)NC23CC4CC(CC(C4)C2)C3)NC(=O)C(C#N)C12CCCCC2` (stereo not given), 49.7%. The value for `Cc1nc(N)c(C#N)c(-c2ccccc2)c1C` was 13.3%; that for `NC(=O)C(F)(F)C12OC3C4C5CC(C6C5C3C61)C42` (stereo not given) was -3.7%; that for `CCc1c(C(=O)Nc2ccc(S(=O)(=O)N3CCOCC3)cc2)csc1C` was 11%. With `COCc1cc(=O)[nH]c(Nc2nc3ccccc3o2)n1`, the cytotoxicity is 34.6%. With `CC(=O)N1CCc2cc(S(=O)(=O)CCC(=O)N3CCN(C(=O)c4ccco4)CC3)ccc21`, the cytotoxicity was 1.6%. Regarding `CN1Cc2c(N3CCOCC3)nc(SCc3ccccc3)c(C#N)c2CC1(C)C`, the cytotoxicity was 51.3% (active). The value for `Cc1cc(=O)[nH]c(SCC2COC3(CCCCC3)O2)n1` (stereo not given) was -12.2%; that for `COCCOC(=O)c1c(C)oc2ccc(NS(=O)(=O)c3ccccc3)cc12` was 12.7%. As to `Cn1c(=O)[nH]c(=O)c2c1nc(CN1CCN(c3cccc(Cl)c3)CC1)n2Cc1ccccc1Cl`, the cytotoxicity is -3.5%. The value for `COC(=O)Nc1sccc1C(=O)Nc1sccc1C(=O)OC` was 3.5%.

Consider `Cc1ccc(-c2csc3nnc(SCC(=O)Nc4nsc(-c5ccccc5)n4)n23)cc1`, for which the cytotoxicity is -4.6%. To `N#Cc1nc(-c2ccc(OCc3ccccc3)cc2)oc1N1CCOCC1` belongs 14.5%; to `COc1ccc(-n2c(Cc3cccn3C)nnc2SCC(=O)NC2CCCC2)cc1`, -16%. Take `CCCC1COC(Cn2cncn2)(c2ccc(C)cc2)O1` (stereo not given): the cytotoxicity was -5.7%. Take `COC(=O)c1ccccc1NC(=O)c1ccc(-c2ccccc2F)o1`: the cytotoxicity was 88.4% (active).

As for `Cc1nc(SCc2c(F)cccc2Cl)c2c(=O)n(C)c(=O)n(C)c2n1`, the cytotoxicity was -26.2%.

With `O=C(c1cnn2c(C(F)(F)F)cc(-c3ccco3)nc12)N1CCCc2ccccc21`, the cytotoxicity is 4.7%.

Regarding `CCCc1cc(=O)[nH]c(SC(CC)C(=O)Nc2ccccc2C#N)n1` (stereo not given), the cytotoxicity is -23.8%. In the case of `CC1(C)Cc2c(c(N3CCOCC3)nc3snc(Br)c23)CO1`, the cytotoxicity was 5.4%. To `Cc1ccc(S(=O)(=O)N2CCN(C(=O)C3CCCCC3)CC2)cc1` belongs 7.7%; to `Cc1ccc(NC(=O)CC(O)(C(F)(F)F)C(F)(F)F)c(Br)c1`, -3.8%. To `O=C(Nc1ccccc1C(F)(F)F)c1cc(-c2cccc(O)c2)on1` belongs -6.5%; to `COc1cccc(-c2nc(N3CCCCC3C)c3ccccc3n2)c1O` (stereo not given), 53% (active).

Consider `COc1cccc(Cn2c(-c3nonc3N)nc3ccccc32)c1`, for which the cytotoxicity is 53.8% (active). To `Cc1ccccc1-n1c(SC/C(O)=C(\C#N)c2nc3ccccc3[nH]2)nnc1-c1ccncc1` belongs -17.8%; to `CCOc1cc(C#N)c(NC(=O)c2ccco2)cc1OCC`, 12.6%; to `C=CCN(CC=C)S(=O)(=O)c1ccc2nsnc2c1`, -6.7%.

Take `COc1ccc(C2=CC(c3ccc(OC)c(OC)c3)n3nnnc3N2)c(OC)c1` (stereo not given): the cytotoxicity was 14.7%.

Turning to `Cn1c(=O)c(NCCO)c2c3c(cccc31)C(=O)c1ccccc1-2`, the cytotoxicity is -8.4%. In the case of `Cc1cc(C)cc(NC(=O)c2nnn(Cc3cc(C)ccc3C)c2N)c1`, the cytotoxicity is 58.9% (active). The value for `Cc1cccc(CN2CCN(c3ccccn3)CC2)c1` was -18.2%.
